B1: unnamed (peptide)
chain: LEFRAILFIPKRAPF
B2: unnamed (peptide)
chain: PPPPPPPPPPPLPQS
B3: unnamed (peptide)
chain: RNNRPVPPPPPMRTT

Molecular target: AgAbp1
Assay: SPOT peptide array binding signal intensity (averaged, normalized) (arbitrary units (background-subtracted, floor 0; scale differs between SH3 domains)); higher = stronger binding of the SH3 domain to the peptide
How it was run: (§1)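 GST-fused SH3 domains from four yeast species were expressed in E. coli BL21(DE3), purified on glutathione Sepharose and incubated at 10 μg/ml overnight at 4°C in TBS-based blocking buffer on cellulose membranes carrying synthetic 15-mer peptides, with cysteines replaced by serines. Bound protein was detected with anti-GST antibody, an HRP anti-mouse secondary and luminol, then imaged and quantified with Genespotter. Binding signal is the normalized, background-subtracted spot intensity averaged over replicates, in arbitrary units that differ between domains.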

Binder	SPOT peptide array binding signal intensity
B1	9
B2	9

Molecular target: AgBbc1
Assay: as above
How it was run: as §1

Binder	SPOT peptide array binding signal intensity
B1	11.8
B2	0.5

Molecular target: AgBem1-D1
Assay: as above
How it was run: as §1

Binder	SPOT peptide array binding signal intensity
B1	198
B2	28

Molecular target: AgBzz1-D1
Assay: as above
How it was run: as §1

Binder	SPOT peptide array binding signal intensity
B1	30.5
B2	5

Molecular target: AgBzz1-D2
Assay: as above
How it was run: as §1

Binder	SPOT peptide array binding signal intensity
B1	37
B2	1

Molecular target: AgCyk3
Assay: as above
How it was run: as §1

Binder	SPOT peptide array binding signal intensity
B1	4
B2	2

Molecular target: AgFus1
Assay: as above
How it was run: as §1

Binder	SPOT peptide array binding signal intensity
B1	2310
B2	≤ 0

Molecular target: AgHof1
Assay: as above
How it was run: as §1

Binder	SPOT peptide array binding signal intensity
B1	52.8
B2	228

Molecular target: AgHse1
Assay: as above
How it was run: as §1

Binder	SPOT peptide array binding signal intensity
B1	654
B2	≤ 0

Molecular target: AgLsb1
Assay: as above
How it was run: as §1

Binder	SPOT peptide array binding signal intensity
B1	1.5
B2	≤ 0

Molecular target: AgLsb4
Assay: as above
How it was run: as §1

Binder	SPOT peptide array binding signal intensity
B1	989
B2	≤ 0

Molecular target: AgMyo5
Assay: as above
How it was run: as §1

Binder	SPOT peptide array binding signal intensity
B1	≤ 0
B2	688

Molecular target: AgNbp2
Assay: as above
How it was run: as §1

Binder	SPOT peptide array binding signal intensity
B1	558
B2	2

Molecular target: AgRvs167
Assay: as above
How it was run: as §1

Binder	SPOT peptide array binding signal intensity
B1	8.17
B2	4.67

Molecular target: AgSho1
Assay: as above
How it was run: as §1

Binder	SPOT peptide array binding signal intensity
B1	850
B2	≤ 0

Molecular target: AgSla1-D1-D2
Assay: as above
How it was run: as §1

Binder	SPOT peptide array binding signal intensity
B1	14
B2	≤ 0

Molecular target: AgSla1-D3
Assay: as above
How it was run: as §1

Binder	SPOT peptide array binding signal intensity
B1	4.25
B2	0.5

Molecular target: CaAbp1-D1
Assay: as above
How it was run: as §1

Binder	SPOT peptide array binding signal intensity
B1	56
B2	4.5

Molecular target: CaAbp1-D2
Assay: as above
How it was run: as §1

Binder	SPOT peptide array binding signal intensity
B1	58
B2	3

Molecular target: CaBbc1
Assay: as above
How it was run: as §1

Binder	SPOT peptide array binding signal intensity
B1	68
B2	≤ 0

Molecular target: CaBem1-D1
Assay: as above
How it was run: as §1

Binder	SPOT peptide array binding signal intensity
B1	5
B2	≤ 0

Molecular target: CaBzz1-D1
Assay: as above
How it was run: as §1

Binder	SPOT peptide array binding signal intensity
B1	212
B2	1610

Molecular target: CaBzz1-D2
Assay: as above
How it was run: as §1

Binder	SPOT peptide array binding signal intensity
B1	109
B2	313

Molecular target: CaCyk3
Assay: as above
How it was run: as §1

Binder	SPOT peptide array binding signal intensity
B1	16.5
B2	≤ 0

Molecular target: CaFus1
Assay: as above
How it was run: as §1

Binder	SPOT peptide array binding signal intensity
B1	5550
B2	8.5

Molecular target: CaHof1
Assay: as above
How it was run: as §1

Binder	SPOT peptide array binding signal intensity
B1	6
B2	0.75

Molecular target: CaHse1
Assay: as above
How it was run: as §1

Binder	SPOT peptide array binding signal intensity
B1	267
B2	11.2

Molecular target: CaLsb1
Assay: as above
How it was run: as §1

Binder	SPOT peptide array binding signal intensity
B1	19
B2	2.25

Molecular target: CaLsb4
Assay: as above
How it was run: as §1

Binder	SPOT peptide array binding signal intensity
B1	81
B2	16

Molecular target: CaMyo5
Assay: as above
How it was run: as §1

Binder	SPOT peptide array binding signal intensity
B1	13.2
B2	235

Molecular target: CaNbp2
Assay: as above
How it was run: as §1

Binder	SPOT peptide array binding signal intensity
B1	1090
B2	34
B3	312

Molecular target: CaRvs167
Assay: as above
How it was run: as §1

Binder	SPOT peptide array binding signal intensity
B1	224
B2	2.83
B3	392

Molecular target: CaRvs167-3
Assay: as above
How it was run: as §1

Binder	SPOT peptide array binding signal intensity
B1	268
B2	≤ 0
B3	1

Molecular target: CaSho1
Assay: as above
How it was run: as §1

Binder	SPOT peptide array binding signal intensity
B1	2030
B2	≤ 0
B3	17

Molecular target: CaSla1-D1-D2
Assay: as above
How it was run: as §1

Binder	SPOT peptide array binding signal intensity
B1	49
B2	≤ 0
B3	1140

Molecular target: CaSla1-D3
Assay: as above
How it was run: as §1

Binder	SPOT peptide array binding signal intensity
B1	249
B2	1
B3	187

Molecular target: ScAbp1
Assay: as above
How it was run: as §1

Binder	SPOT peptide array binding signal intensity
B1	5
B2	≤ 0
B3	10.5

Molecular target: ScBbc1
Assay: as above
How it was run: as §1

Binder	SPOT peptide array binding signal intensity
B1	0.25
B2	1.25
B3	58

Molecular target: ScBem1-D1
Assay: as above
How it was run: as §1

Binder	SPOT peptide array binding signal intensity
B1	18
B2	≤ 0
B3	4

Molecular target: ScBzz1-D1
Assay: as above
How it was run: as §1

Binder	SPOT peptide array binding signal intensity
B1	25.5
B2	9
B3	453

Molecular target: ScBzz1-D2
Assay: as above
How it was run: as §1

Binder	SPOT peptide array binding signal intensity
B1	162
B2	2
B3	113

Molecular target: ScCyk3
Assay: as above
How it was run: as §1

Binder	SPOT peptide array binding signal intensity
B1	35
B2	≤ 0
B3	2.5

Molecular target: ScFus1
Assay: as above
How it was run: as §1

Binder	SPOT peptide array binding signal intensity
B1	3610
B2	1.5
B3	2.5

Molecular target: ScHof1
Assay: as above
How it was run: as §1

Binder	SPOT peptide array binding signal intensity
B1	1
B2	20
B3	21

Molecular target: ScHse1
Assay: as above
How it was run: as §1

Binder	SPOT peptide array binding signal intensity
B1	1790
B2	≤ 0
B3	49.5

Molecular target: ScLsb1
Assay: as above
How it was run: as §1

Binder	SPOT peptide array binding signal intensity
B1	2
B2	≤ 0
B3	27

Molecular target: ScLsb2
Assay: as above
How it was run: as §1

Binder	SPOT peptide array binding signal intensity
B1	≤ 0
B2	≤ 0
B3	13.5

Molecular target: ScLsb3
Assay: as above
How it was run: as §1

Binder	SPOT peptide array binding signal intensity
B1	164
B2	42.5
B3	1090

Molecular target: ScLsb4
Assay: as above
How it was run: as §1

Binder	SPOT peptide array binding signal intensity
B1	11.5
B2	7
B3	500

Molecular target: ScMyo3
Assay: as above
How it was run: as §1

Binder	SPOT peptide array binding signal intensity
B1	≤ 0
B2	1490
B3	425

Molecular target: ScMyo5
Assay: as above
How it was run: as §1

Binder	SPOT peptide array binding signal intensity
B1	4
B2	1040
B3	156

Molecular target: ScNbp2
Assay: as above
How it was run: as §1

Binder	SPOT peptide array binding signal intensity
B1	593
B2	≤ 0
B3	622

Molecular target: ScPex13
Assay: as above
How it was run: as §1

Binder	SPOT peptide array binding signal intensity
B1	186
B2	51.5
B3	1210

Molecular target: ScRvs167
Assay: as above
How it was run: as §1

Binder	SPOT peptide array binding signal intensity
B1	29.2
B2	≤ 0
B3	2320

Molecular target: ScSho1
Assay: as above
How it was run: as §1

Binder	SPOT peptide array binding signal intensity
B1	3570
B2	≤ 0
B3	99

Molecular target: ScSla1-D1-D2
Assay: as above
How it was run: as §1

Binder	SPOT peptide array binding signal intensity
B1	37.5
B2	≤ 0
B3	1300

Molecular target: ScSla1-D3
Assay: as above
How it was run: as §1

Binder	SPOT peptide array binding signal intensity
B1	94.5
B2	0.75
B3	56.5

Molecular target: SpAbp1-D1
Assay: as above
How it was run: as §1

Binder	SPOT peptide array binding signal intensity
B1	30
B2	12.5
B3	15.5

Molecular target: SpBbc1
Assay: as above
How it was run: as §1

Binder	SPOT peptide array binding signal intensity
B1	11.5
B2	0.5
B3	41

Molecular target: SpBzz1-D1
Assay: as above
How it was run: as §1

Binder	SPOT peptide array binding signal intensity
B1	220
B2	2670
B3	2280

Molecular target: SpBzz1-D2
Assay: as above
How it was run: as §1

Binder	SPOT peptide array binding signal intensity
B1	0.5
B2	31.2
B3	28.8

Molecular target: SpCyk3
Assay: as above
How it was run: as §1

Binder	SPOT peptide array binding signal intensity
B1	10.5
B2	1
B3	23

Molecular target: SpHof1
Assay: as above
How it was run: as §1

Binder	SPOT peptide array binding signal intensity
B1	61.5
B2	≤ 0
B3	22.8

Molecular target: SpHof1-2
Assay: as above
How it was run: as §1

Binder	SPOT peptide array binding signal intensity
B1	29.5
B2	≤ 0
B3	24.8

Molecular target: SpHof1-3
Assay: as above
How it was run: as §1

Binder	SPOT peptide array binding signal intensity
B1	418
B2	≤ 0
B3	98.2

Molecular target: SpHse1
Assay: as above
How it was run: as §1

Binder	SPOT peptide array binding signal intensity
B1	1270
B2	21
B3	52

Molecular target: SpLsb1
Assay: as above
How it was run: as §1

Binder	SPOT peptide array binding signal intensity
B1	≤ 0
B2	4.5
B3	44.2

Molecular target: SpLsb4
Assay: as above
How it was run: as §1

Binder	SPOT peptide array binding signal intensity
B1	10
B2	31
B3	1450

Molecular target: SpMyo1
Assay: as above
How it was run: as §1

Binder	SPOT peptide array binding signal intensity
B1	11
B2	1470
B3	662

Molecular target: SpNbp2
Assay: as above
How it was run: as §1

Binder	SPOT peptide array binding signal intensity
B1	1170
B2	2
B3	8.5

Molecular target: SpPex13
Assay: as above
How it was run: as §1

Binder	SPOT peptide array binding signal intensity
B1	127
B2	≤ 0
B3	19.5

Molecular target: SpRvs167
Assay: as above
How it was run: as §1

Binder	SPOT peptide array binding signal intensity
B1	17.3
B2	124
B3	1030

Molecular target: SpSla1-D1-D2
Assay: as above
How it was run: as §1

Binder	SPOT peptide array binding signal intensity
B1	≤ 0
B2	1.5
B3	134

Molecular target: SpSla1-D3
Assay: as above
How it was run: as §1

Binder	SPOT peptide array binding signal intensity
B1	66.5
B2	≤ 0
B3	7
